# Results published in the supplement of paper PMC12632987.
# Over roughly 4,500 sequences, “median log2 fold change of GCK-ALFA target abundance (FLAG IP / Myc IP barcode read proportion)” has its median near 0.078; the lowest 2% begin near -0.6. This excerpt belongs to a sample that is enriched for the lowest values.
# B1: GBRAP_160_4272 (protein)
# chain: SPEREELIEDIEEDREEILELVDKISPEEVRNFAVTSLGSHLLEAIDLGLVTDEQEDELMEIVDELEKELKEAENASKEEIKKIITEHYDKAIEILKKAK
# B2: GBRAP_166_4873 (protein)
# chain: HMEELLKKAEKEIEKLLKEASEADEEEQVELYIEIGEIIEELKEAGASLEDILELIERTLKEAKKLGLDVKKLAGIIINVTDFNEEEIDKIDEIVEKVLK
# B3: GBRAP_14_3780 (protein)
# chain: MEKIEEIIREKAEEIIELLTEIAPEKAEEITEIVEEVVERTIARIKETGNAEEAAEEGRDELLARIAELTADLPAETRARMLAVVAVEFGQAILEIEELL
# B4: GBRAP_125_2986 (protein)
# chain: EEEELLEDLREIFKALGLSEEDAEEAVKLAREFSLKQTLYALMAALGAEEVADAVAKLTEEQAKEVVKEASEYIKKNPNITPEEVVELLLELAKKQLAKA
# B5: GBRAP_78_6666 (protein)
# chain: ELEKIIDETLELLTEVIRASKSLPPEVQEAVLDEAVEAATELEEIEEEGPNLEELEEAIKHLEKLLELLEKNKSPELEPLIEKLKKQIEKLKKAKEELEK
# B6: GBRAP_95_7066 (protein)
# chain: EEDREIAEDLIDTAEDLVEIGLYEQAARAAKAAVEVLKEIGETGELALRAAEVLVKVAEATGDEEAAEAAKEVLERIREAGGDEERIKELEKRLEEAKKK
# B7: GBRAP_184_5265 (protein)
# chain: KVLERTIKAENVEELIAKMEEVRKEALATGADVIILLEVEKLTKEMIDALFAQLKALRDAGYKGKITVGIDADLTEEMIDYVIKKADEAGVNVVLAISEE
# B8: GBRAP_84_6999 (protein)
# chain: STDEEIIELAKEIFDRVKGEAAVKILALVLLKVTGETATRILNYALERDPQVAYDALSLAYEVVSEDKEEELEEEARRLMAEESPEVRAKFERLLELMKA
# B9: GBRAP_128_3320 (protein)
# chain: MDEELLAEFKELAEAAKKADLPTLAKLTAEMVALIGQADAETREEMAEIFRKALEELDAEKLDVVADTLRAEMPKLDPEAARVVADLAVDALNLAEEKEE
# B10: GBRAP_11_2689 (protein)
# chain: KKEKLEEGAKLAEKGAELVERLLREGVDNEELLAELEKTLEELLKLAKKHASPASQKLTEDIKETWKRLLADPENAEEYARELLAGLRVLAGQYLLEIEE
# B11: GBRAP_137_3670 (protein)
# chain: MIRVEVELENGLAFARITVEGSPEELERAAEIAEDIAGEIPDLAVSVKLTEEGRLEIDVFGTPESVEAFLRRLAERLDRTVEVTTRDEETGEVRRRVIRP
# B12: GBRAP_184_5066 (protein)
# chain: SVAEETLEVRDLAEARAKLAALRAAVADHRGDLVVHLVLPEFDREIVALVLEGLAEIRAAGYARRVTVGLDADLTEEEADFAIELADAAGVNLTLALPEE
# B13: GBRAP_95_7084 (protein)
# chain: EEELEEAEALMATAVDLYDAGLEEQAARAIRDALDELEELGYKVADKELLERLLRHFVALALRHFDAEEVERALALAEASGAPAEIIAALRAALAALRAA
# B14: GBRAP_79_6747 (protein)
# chain: GVEEARRALVEALRVVLPDLTEEEAAEAVASDEALRAALLRAGISEEMAAELLEAIDAIPELAAERFRRTVERMEGLEPEDRRDVLEATIAAVIYEAEQR
# B15: GBRAP_160_4279 (protein)
# chain: SEKLLELAEELEEDREEILSLVDEISAEEVRTLAVTDLGSILLEAIDLELLSDEEEDELAKIIDDLDAELAAAADASPAERRAIITRHYDKAIELLRKAA
# B16: GBRAP_52_6358 (protein)
# chain: ALEEALALLREALAAVAAGDEEEARAILEELVATYSEETILAAFERLAEEVADKDVATAEALLETALLLADVMDEAGRDPAVADDIEAIAARTYMAVKAK
# B17: GBRAP_48_5840 (protein)
# chain: EEEKREKAIEEILKIIKETAELLEEAKEEGLSEAAFEAILIDAAEEIKEVLEKYLGLGEEFEKLPLEEQLAIVEELVKTYKEEGEEATRKKIKEFIEKLE
# B18: GBRAP_186_5371 (protein)
# chain: EEEAEKEIEEFIDEAAKKGYVISGVLEVKEFTEEAKKKIFDELEALAEFSAEFGYKGALIIKSTVSEEEFEELKKFVEEKRDELSKETGAEVEVKIVHVK
# B19: GBRAP_78_6619 (protein)
# chain: ETKEKIIELLDRARDRMREIARREPEVRDLANEAAVLVGTAILMVDTGEESKEEIIEELEEALKVAKELLERLEGRDEESVKLAKEAIEDLKKAIELVKK
# Target: GABARAP, O95166
# Sequence (O95166 whole entry, the tested form may be a part): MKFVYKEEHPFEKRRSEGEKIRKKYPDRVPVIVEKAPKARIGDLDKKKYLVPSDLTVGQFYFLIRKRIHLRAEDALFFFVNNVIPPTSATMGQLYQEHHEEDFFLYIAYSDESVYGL
# Test: median log2 fold change of GCK-ALFA target abundance (FLAG IP / Myc IP barcode read proportion) (log2 ratio); each designed protein is fused to an ALFA-tag nanobody in HEK293 cells to bring the named protein to FLAG-tagged glucokinase (GCK); Myc marks an untargeted standard; higher = target protein stabilised (more abundant)
# Settings: target protein: 3xFLAG-MCP-GCK-ALFA reporter; HEK293 landing pad (RPLP)
# Method in brief: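 The readout is target abundance, the per-binder median log2 ratio of FLAG to Myc barcode read proportions. It came from HEK293 landing-pad cells carrying a recombined ALFA-nanobody-fused binder library, induced with 2 μg mL^−1 doxycycline and transfected with a plasmid for a FLAG-tagged target and a Myc-tagged standard. After 48 h, lysates were immunoprecipitated with anti-FLAG and anti-Myc, and circular RNA barcodes were reverse transcribed, amplified and sequenced. Each barcode needed a proportion of at least 10^−7 in both replicates and each binder at least 3 barcodes per replicate, a pseudocount of 10^−6 was added, and the replicates were pooled.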
row,Binder,median log2 fold change
1,B1,0.239
2,B2,-0.298
3,B3,-0.0168
4,B4,-0.643
5,B5,0.274
6,B6,0.142
7,B7,-0.0191
8,B8,-0.601
9,B9,0.0824
10,B10,0.195
11,B11,0.0906
12,B12,0.0273
13,B13,-0.692
14,B14,0.209
15,B15,-0.493
16,B16,-0.632
17,B17,-0.364
18,B18,0.163
19,B19,0.338
